HCV inhibitor – qHTS Assay for Inhibitors of Hepatitis C Virus (HCV); Huh7.5.1 HCVcc-Cre infection, luciferase reporter, 44 h; Potency, µM (highest dose often 41.8 µM), for the others: at the highest dose activity change, negative = inhibition, actives largely listed as inhibitors; 340,000 compounds, 3.4% hits
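Luciferase read-out (15 sec integration) after a 15 min room-temperature substrate step quantifies HCVcc-Cre infection. Cells, 1,000 per well, had compound added 4 h post-plating, then virus at ~0.5 moi, and were cultured 44 h.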
AMA1 RON2 block – qHTS for Inhibitors of AMA1-RON; Towards Development of Antimalarial Drug Lead: Primary Screen | AID 720542, 2013 | Potency, µM (highest dose often 58.2 µM), for inactives: at the top dose activity change, negative = inhibition, usual class: inhibitors | AlphaScreen AMA1-biotinylated RON2 peptide binding | 360,000 compounds, 0.2% hits;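 further: 0% = vehicle wells and -100% = peptide control; nearly all actives have a fitted effect of over 45% in size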
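AMA1 (3D7) with his tag at 25 nM final met compounds first, then biotinylated RON2 peptide at 25 nM; detection used donor plus acceptor beads, 10 µg/mL apiece, read by AlphaScreen after 30 min at room temperature.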
Pf growth 96h – Primary qHTS for delayed death inhibitors of the malarial parasite plastid, 96 hour incubation; AID 504834, 2011; P. falciparum luciferase reporter growth, 96 h; 320,000 compounds, 6.9% hits; Potency, µM (titrated, usually from 28.7 µM), for the others: at the highest dose activity change, negative = inhibition, actives largely listed as inhibitors
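Parasite growth measured via integrated firefly luciferase reporter in P. falciparum. Infected erythrocytes at 2% hematocrit, 0.05% parasitemia final were treated 96 hours at 37 C under 5% CO2, and luminescence was read.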
Pf growth 48h – Primary qHTS for delayed death inhibitors of the malarial parasite plastid, 48 hour incubation. P. falciparum luciferase growth in erythrocytes, 48 h. Potency, µM (doses to about 28.7 µM), without a hit: at the highest dose activity change, negative = inhibition, actives largely listed as inhibitors. 310,000 compounds, 5.9% hits. AID 504832, 2011
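A one-generation exposure of luciferase-tagged malaria parasites in RPMI 1640/Albumax erythrocyte culture, 37 C and 5% CO2. Inhibition is inferred from decreased luminescence after adding detection reagent.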
Active calls of the source: *; ! = not confirmed by another sample; [ ] = another dose, or the depositor's remark. An excerpt weighted towards active compounds, which were near 11% of everything screened. The call rests on the fitted dose curve; in most records, active means well fitted curve in the direction sought with a large enough effect; inconclusive means small, poorly fitted or top-dose-only effect, or another doubt; inactive means no such curve, though single readings can be large; an effect the other way counts as inactive or inconclusive. Unless noted, on the % scale 0 is the no-effect control and ±100 the full control effect; potency means the concentration at half of the fitted maximal effect.

Results for O=C(O)CN1C(=O)/C(=C\c2cc(Br)ccc2OCc2ccc(F)cc2)SC1=S ?
HCV inhibitor: 12%; AMA1 RON2 block: -8%; Pf growth 96h: -12%; Pf growth 48h: 20%

How did Cc1cccc(-n2nc([N+](=O)[O-])c(=NC3CCN(Cc4ccccc4)CC3)n2O)c1 do in these assays?
HCV inhibitor: 8.9µM*; AMA1 RON2 block: -10%; Pf growth 96h: inconclusive; Pf growth 48h: inconclusive

What do the screens show for `COc1ccc(C)cc1S(=O)(=O)N1CCN(C(=O)c2ncoc2-c2ccc(C)cc2)CC1`?
HCV inhibitor: -10%; AMA1 RON2 block: 5%; Pf growth 96h: 14%; Pf growth 48h: 1%

What do the screens show for `O=C(Nc1cccc(F)c1)N1CC=C(n2c(=O)[nH]c3ccccc32)CC1`?
HCV inhibitor: inconclusive; AMA1 RON2 block: 4%; Pf growth 96h: 32%; Pf growth 48h: 10µM*

How did CCN(CC(=O)N1CCCCCC1)S(=O)(=O)c1ccc(C)cc1 do in these assays?
HCV inhibitor: 13%; AMA1 RON2 block: -2%; Pf growth 96h: 7.4µM*; Pf growth 48h: -15%

What do the screens show for `COc1ccccc1OCCC(=O)Nc1cccc(S(=O)(=O)N2CCCCC2)c1`?
HCV inhibitor: inconclusive; AMA1 RON2 block: 7%; Pf growth 96h: -24%; Pf growth 48h: -4%

What do the screens show for `CCCN(CCC)CCNC(=O)Cn1cc2c(n1)-c1c(oc(C(=O)N3CCCC3)c1C)CC2`?
AMA1 RON2 block: 90%

What do the screens show for `CCOC(=O)c1c(NC(C)=O)sc(/C(C)=N/Nc2ccc(C(=O)O)cc2)c1C`?
HCV inhibitor: inconclusive; AMA1 RON2 block: 2%; Pf growth 96h: 22%; Pf growth 48h: -7%

Results for O=C(OCCOc1ccccc1)c1cccc(S(=O)(=O)N2CCOCC2)c1 ?
HCV inhibitor: 1%; AMA1 RON2 block: 5%[11.6 µM]; Pf growth 96h: inconclusive; Pf growth 48h: inconclusive

How did COc1ccc(Cn2nnnc2CN2CCc3ccccc3C2)cc1 do in these assays?
HCV inhibitor: inconclusive; AMA1 RON2 block: -9%; Pf growth 96h: 13µM*

What do the screens show for `CCCOc1ccc(/C=N/n2nnnc2N)cc1OC`?
HCV inhibitor: 15%; AMA1 RON2 block: 0%; Pf growth 96h: -15%; Pf growth 48h: 29%

What do the screens show for `Cc1ccc(NC(=O)c2ccc3c(=O)n4c(nc3c2)CCCCC4)cc1F`?
HCV inhibitor: 10µM*; AMA1 RON2 block: -3%; Pf growth 96h: inconclusive; Pf growth 48h: -12%

How did CCC(=O)C(C#N)(c1ccc(OC)c(OC)c1)C(C)C (centres undefined) do in these assays?
HCV inhibitor: -11%; AMA1 RON2 block: 2%; Pf growth 96h: 43%; Pf growth 48h: 22%

How did CC(=O)Nc1ccc(-c2ccnc3c2CC(C)(C(=O)NC(C)C)O3)cc1 (centres undefined) do in these assays?
AMA1 RON2 block: -23%

How did Cc1c(C(=O)Nc2ccncc2)sc2nc(-c3ccc(F)cc3)cn12 do in these assays?
HCV inhibitor: 10µM*; AMA1 RON2 block: -23%; Pf growth 96h: 2.3µM*; Pf growth 48h: 2.3µM*

What do the screens show for `COc1ccc(Nc2nc(-c3ccccc3)nc3ccccc23)c(OC)c1`?
HCV inhibitor: 2µM*; AMA1 RON2 block: 52%; Pf growth 96h: inconclusive; Pf growth 48h: inconclusive

How did COc1ccc(N(CC(=O)N2CCN(Cc3ccccc3)CC2)S(=O)(=O)c2ccccc2)cc1 do in these assays?
HCV inhibitor: 18%; AMA1 RON2 block: -5%; Pf growth 96h: 5.9µM*; Pf growth 48h: inconclusive

What do the screens show for `CCOC(=O)C1CCN(S(=O)(=O)c2ccc(Cl)cc2)CC1`?
HCV inhibitor: 15%; AMA1 RON2 block: 20%; Pf growth 96h: 4%; Pf growth 48h: 38%[0.00184 µM]

Results for OC(CNC1CCCc2ccccc21)COc1c(Cl)cccc1Cl (centres undefined) ?
HCV inhibitor: inconclusive; AMA1 RON2 block: 5%; Pf growth 96h: 3.3µM*; Pf growth 48h: 1.9µM*

What do the screens show for `CCC(=O)NC(Nc1sc2c(c1C(=O)OC)CCCC2)(C(F)(F)F)C(F)(F)F`?
HCV inhibitor: 4%; AMA1 RON2 block: -6%; Pf growth 96h: -2%; Pf growth 48h: 3%

Results for O=[N+]([O-])c1nn(-c2ccc3c(c2)OCCO3)n(O)c1=Nc1ccc(Cl)cc1 ?
HCV inhibitor: 7.1µM*; AMA1 RON2 block: -11%; Pf growth 96h: inconclusive; Pf growth 48h: 15%

What do the screens show for `COc1ccc(C2/C=C\CN3CCC[C@H]3C(=O)N2Cc2ccc(F)cc2)cc1` (some centres undefined)?
HCV inhibitor: inconclusive; AMA1 RON2 block: -11%

Results for Cc1cc(C)cc(NC(=O)[C@@H](NC(=O)c2ccco2)C(C)C)c1 ?
HCV inhibitor: -17%; AMA1 RON2 block: 9%; Pf growth 96h: -8%; Pf growth 48h: 0%

Results for CN(C)C(=O)O/N=C(\N)COc1ccc(C(C)(C)C)cc1 ?
HCV inhibitor: inconclusive; AMA1 RON2 block: 11%; Pf growth 96h: 12µM*; Pf growth 48h: 6.6µM*

How did CCN(C[C@H]1N[C@@](Cc2ccccc2)(C(=O)OC)[C@H]2C(=O)N(C)C(=O)[C@@H]12)C(=O)C1CCCCC1 do in these assays?
HCV inhibitor: 31%[8.37 µM]; AMA1 RON2 block: 0%

Results for COc1ccc(NC(=O)CN2CCN(C(=O)c3ccco3)CC2)c(OC)c1 ?
HCV inhibitor: 20%; AMA1 RON2 block: 7%; Pf growth 96h: -16%; Pf growth 48h: 10µM*

Results for CC[N+](C)(CC)CCOC(=O)C1c2ccccc2Oc2ccccc21 ?
HCV inhibitor: 7%; AMA1 RON2 block: -18%; Pf growth 96h: 10µM*!; Pf growth 48h: 10µM*!

How did CCCCNS(=O)(=O)c1ccc(NC(=O)C(Sc2ccccc2)c2ccccc2)cc1 (centres undefined) do in these assays?
HCV inhibitor: inconclusive; AMA1 RON2 block: -15%; Pf growth 96h: inconclusive; Pf growth 48h: 10µM*

What do the screens show for `CCC1=Nc2cc(C(=O)N3CCC4(CC3)OCCO4)ccc2Sc2ccccc21`?
HCV inhibitor: -14%; AMA1 RON2 block: -7%; Pf growth 96h: 30%; Pf growth 48h: inconclusive

How did CCN(CC)S(=O)(=O)c1cc(C(=O)Nc2nncs2)c(Cl)cc1Cl do in these assays?
HCV inhibitor: 10µM*; AMA1 RON2 block: 5%; Pf growth 48h: inconclusive

How did Cc1ccc(-n2ncc(Br)c(Br)c2=O)cc1 do in these assays?
HCV inhibitor: inconclusive; AMA1 RON2 block: 0%; Pf growth 96h: 19%[5.75 µM]; Pf growth 48h: -23%

How did CN(C)c1nc(NC(C)(C)C)nc(SCC(=O)Nc2ccccc2)n1 do in these assays?
HCV inhibitor: inconclusive; AMA1 RON2 block: -8%; Pf growth 96h: -4%; Pf growth 48h: 15µM*

How did COc1cccc(-c2nc(NC3CCCC3)c3ccccc3n2)c1O do in these assays?
HCV inhibitor: 2.8µM*; AMA1 RON2 block: -9%; Pf growth 96h: 9.3µM*
